24 compounds from PubChem BioAssay (NCATS) can be followed below.

Experiment [1] in a line: Viability qHTS for spleen associated tyrosine kinase inhibitor (SYKi) naive MV4-11 cells (AID 1963823). Note: nearly all actives have a fitted effect of over 40% in size. A digest of the protocol: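 Luminescence from CellTiter-Glo, developed 10 min at room temperature, gave viability of MV4-11 cells never exposed to SYK inhibitor. Cells (500/well) had been incubated with compounds for 72 hr under standard culture conditions.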
In general terms: In qHTS, concentration-response curves come from the screen itself.

Experiment [2] can be described thus: Viability qHTS for spleen associated tyrosine kinase inhibitor (SYKi) drug resistant MV4-11 cells (AID 1963824). Note: nearly all actives have a fitted effect of over 35% in size. In a few lines: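 CellTiter-Glo luminescence, read 10 min after reagent addition, reports viability after a 72 hr compound exposure. Cells are an MV4-11 line made resistant to SYK inhibition, seeded at 500 per well onto compound-containing plates.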

Records with an inconclusive call do not appear. Values without a mark were called inactive. The source made the active and inactive calls. Calls come from the whole dose curve; as a rule, active = well fitted cell-killing curve with a large enough effect; inconclusive = small, poorly fitted or top-dose-only effect, or effect the other way; inactive = no such curve, though single readings can be large or run the other way.
Potency is the fitted concentration of half-maximal effect.

Take `C#Cc1cccc(Nc2nc3cc(C(=O)O)ccc3c3cncnc23)c1`: the Potency in experiment [1] is 5.17 µM (active); in experiment [2], 2.91 µM (active).
Take `Cc1noc(C)c1-c1cc(O)cc(C(O)c2ccccc2)c1` (stereo not drawn): the Potency in experiment [1] and in experiment [2] was 1.46 µM (active) throughout.
In the case of `C=C1CC2OC(=O)C(=C)C2C(O)/C=C(\C)CCC1O` (stereo not drawn), the Potency in experiment [1] was 18.4 µM (active); in experiment [2], 13 µM (active).
As for `O=S(=O)(NCc1cccc2ccccc12)c1cc(Cl)c(Oc2cccc(N3CCNCC3)c2)s1`, the Potency in experiment [1] was 2.59 µM (active); in experiment [2], 4.61 µM (active).
For `O=C(/C=C\n1cnc(-c2cc(C(F)(F)F)cc(C(F)(F)F)c2)n1)N1CC(F)(F)C1`, the Potency in experiment [1] is 0.366 µM (active); in experiment [2], 0.731 µM (active).
Regarding `COc1ccc(OC2OC(CO[C@@H]3O[C@@H](C)[C@H](O)[C@@H](O)[C@H]3O)C(O)C(O)C2O)cc1OC` (stereo partly drawn), the Potency result in experiment [1] and in experiment [2] was “inactive” throughout.
Consider `CCOc1cc(CNC2CCCC2)cc(Cl)c1OCc1ccc(Cl)cc1`, for which the Potency in experiment [1] was 4.61 µM (active); in experiment [2] it was 5.8 µM (active).
Regarding `CCN1/C(=C/C(C)=O)Sc2ccc(OC(C)=O)cc21`, the values for the Potency in experiment [1] and in experiment [2] were 7.31 µM (active) and 10.3 µM (active), respectively.
For `CC(C)c1cc(C(=O)N2CC[C@H](NC(=O)C3CC3)C2)n[nH]1` the same measures were “inactive” and “inactive”.
As for `CNC(=O)c1ccccc1Nc1nc(Nc2ccc3c(c2OC)CCCC(N2CCN(CCO)CC2)C3)ncc1Cl` (stereo not drawn), the Potency in experiment [1] was 0.366 µM (active); in experiment [2], 0.731 µM (active).
Take `COC1=CC(=O)O[C@@H](CCc2ccccc2)[C@@H]1O`: the Potency entry in experiment [1] and in experiment [2] was “inactive” throughout.
As for `CCC[C@@H](NC(=O)N1C(=O)C(CC)(CC)[C@@H]1Oc1ccc(C(=O)N2CCN(C)CC2)cc1)c1ccc2c(c1)OCO2`, the results for the Potency in experiment [1] and in experiment [2] were 18.4 µM (active) and 20.6 µM (active), respectively.
Take `CC(=O)OC1(C)CC(O)C2(O)C=COC(OC3OC(CO)C(O)C(O)C3O)C12` (stereo not drawn): the Potency entry in experiment [1] and in experiment [2] was “inactive” each time.
With `CC[C@H](C)[C@@H]1NC(=O)[C@H](Cc2ccc(OC)cc2)NC(=O)CCCSC[C@@H](C(=O)N2CCC[C@H]2C(=O)N[C@@H](CC(C)C)C(=O)NCC(N)=O)NC(=O)[C@H](CC(N)=O)NC(=O)[C@H](CCC(N)=O)NC1=O`, the Potency result in experiment [1] and in experiment [2] was “inactive” each time.
`OCC(CO[C@@H]1O[C@H](CO)[C@@H](O)[C@H](O)[C@H]1O)c1ccc2c(c1)OCO2` (stereo partly drawn): the Potency entry in experiment [1] and in experiment [2] was “inactive” in each case.
With `Cc1ccc(-c2c(C(=O)CF)n(CCCO)c3ncnc(N)c23)cc1`, the Potency in experiment [1] is 3.66 µM (active); in experiment [2] it was 10.3 µM (active).
In the case of `O=C(c1ccc(F)c(F)c1Nc1ccc(I)cc1F)N1CC(O)(C2CCCCN2)C1` (stereo not drawn), the Potency in experiment [1] was 0.184 µM (active); in experiment [2], 0.326 µM (active).
Regarding `CC(C)=CCC/C(C)=C/CC/C(C)=C/COC1OC(COC2OCC(OC3OCC(O)C(O)C3O)C(O)C2O)C(O)C(OC2OC(C)C(OC3OC(C)C(OC4OCC(OC5OC(C)C(O)C(O)C5O)C(O)C4O)C(O)C3O)C(O)C2O)C1O` (stereo not drawn), the viability (% of control) in experiment [1] is 70.7% [at 9.25 µM]. Besides, in experiment [2], the viability, % of control was 96.7% [at 9.25 µM].
Turning to `CC1=C(CCC(C)O[C@@H]2O[C@H](CO)[C@@H](O)[C@H](O)[C@H]2O)C(C)(C)CC(O)C1` (stereo partly drawn), the Potency result in experiment [1] and in experiment [2] was “inactive” each time.
Turning to `COC1CC(=O)C23C(=O)NC(CC(C)C)C2C(C)C(C)=CC3/C=C(\C)CCC(O)C1O` (stereo not drawn), the results for the Potency in experiment [1] and in experiment [2] were 1.42 µM (active) and 1.78 µM (active), respectively.
As for `C[C@@H]1CC[C@]2(C(=O)O[C@@H]3O[C@H](CO)[C@@H](O)[C@H](O)[C@H]3O)CC[C@]3(C)C(=CCC4[C@@]5(C)C[C@@H](O)[C@H](O)[C@@](C)(C(=O)O[C@H]6[C@H](O)C[C@@]7(C)C(CC[C@]8(C)C7CC=C7[C@H]9[C@](C(=O)O[C@@H]%10O[C@H](CO)[C@@H](O)[C@H](O)[C@H]%10O)(CC[C@@H](C)[C@@]9(C)O)CC[C@]78C)[C@@]6(CO)C(=O)O)C5CC[C@]43C)[C@@H]2[C@]1(C)O` (stereo partly drawn), the viability (% of control) in experiment [1] is 65.2% [at 9.25 µM]. Also, in experiment [2], the viability, % of control was 103% [at 9.25 µM].
As to `C/C(=C\CCC(C)CCO)C(=O)OC[C@H]1O[C@@H](O[C@@H]2OC=C(C(=O)O)[C@H]3CC[C@](C)(O)[C@@H]23)C(O)[C@@H](O)C1O` (stereo partly drawn), the Potency entry in experiment [1] and in experiment [2] was “inactive” throughout.
Turning to `COCc1c(Cl)ccc2c1CC[C@H]2c1ncc[nH]1`, the Potency entry in experiment [1] and in experiment [2] was “inactive” throughout.
With `CC1(C)CC[C@]2(C(=O)O[C@@H]3O[C@H](CO)[C@@H](O)[C@H](O)[C@H]3O)CC[C@]3(C)C(=CCC4[C@@]5(C)C[C@@H](O)[C@H](O)C(C)(C)C5[C@H](O)C[C@]43C)[C@@H]2[C@@H]1O` (stereo partly drawn), the Potency entry in experiment [1] and in experiment [2] was “inactive” throughout.
